MLLE-PAM2 inh: blocks PAM2 peptide binding to the PABP1 MLLE domain | P11940 | GST-MLLE / FITC-PAM2 fluorescence polarization | hit rate 0.36% among 360,000 | inhibition, % at 20 µM | AID 588489; in the data active means inhibition above about 35%, passing the limit was not always enough;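 further: plate controls were DMSO wells with GST-MLLE for no effect and wells lacking GST-MLLE protein for full effect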
Target sequence (P11940 whole entry, looked up, the tested form may be a part): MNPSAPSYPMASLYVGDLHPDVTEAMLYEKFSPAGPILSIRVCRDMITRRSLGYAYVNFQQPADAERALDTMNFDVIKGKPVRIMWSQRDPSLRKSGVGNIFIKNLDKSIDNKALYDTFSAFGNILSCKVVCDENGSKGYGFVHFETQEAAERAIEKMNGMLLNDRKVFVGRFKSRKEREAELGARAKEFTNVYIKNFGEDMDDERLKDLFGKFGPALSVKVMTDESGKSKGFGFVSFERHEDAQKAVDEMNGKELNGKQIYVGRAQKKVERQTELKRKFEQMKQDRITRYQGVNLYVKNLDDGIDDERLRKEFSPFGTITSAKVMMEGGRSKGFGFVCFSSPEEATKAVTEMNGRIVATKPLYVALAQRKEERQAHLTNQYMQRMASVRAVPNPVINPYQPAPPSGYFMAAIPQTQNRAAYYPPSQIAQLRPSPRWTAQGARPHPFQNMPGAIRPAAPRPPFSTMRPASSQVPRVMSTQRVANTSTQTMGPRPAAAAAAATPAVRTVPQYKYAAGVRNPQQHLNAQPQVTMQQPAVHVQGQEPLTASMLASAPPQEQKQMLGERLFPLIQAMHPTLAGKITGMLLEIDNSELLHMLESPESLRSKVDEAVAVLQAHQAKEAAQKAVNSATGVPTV
GRK2 inh: inhibitors of human GRK2 displacing RNA aptamer | bead flow cytometry, FAM-aptamer displacement from GRK2 | AID 488847 | inhibition of aptamer binding, % at 10 µM | P25098 | hit rate 0.59% among 330,000;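 active means inhibition of aptamer binding above 40%, roughly 3 SD of noise, on plates passing a quality check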;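 further: median bead fluorescence of bound FAM aptamer so fluorescent compounds give negative values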
eIF4H FP inh: inhibitors of RNA binding by human eIF4H; Q15056; eIF4H fluorescence polarization binding assay; inhibition, % at 35 µM; AID 2012; hit rate 0.94% among 290,000;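 further: calls also rest on retests at 20 µM and on dose response follow-up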
PERK inhibitor: inhibitors of human PERK kinase | AID 1416 | inhibition, % at 5.6 µM | CHO PERK-DD fusion, SEAP luminescence translation reporter | hit rate 0.17% among 220,000;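 active means inhibition above the mean inhibition of all tested compounds plus 3 SD, set separately per screening campaign, cut at about 2.9% in these data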;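 further: PERK kinase domain activated by AP20187 dimerizer at 100 nM; 0% = DMSO with dimerizer and 100% = rapamycin at 8.4 µM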
PABP FP inh: blocks human PABP binding to poly(A) RNA. fluorescence polarization. hit rate 1% among 290,000. inhibition, % at 35 µM. P11940;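 further: calls also rest on retests at 20 µM and on dose response follow-up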
The depositor's hits bear a star; u = inconclusive; x = no result given; + = active, no number; ! = a repeat was not active. A selection: hits, their analogues and other compounds. The true share with any hit is near 1.9%. Unless noted, how the calls were made is not given here.

SMILES | MLLE-PAM2 inh | GRK2 inh | eIF4H FP inh | PERK inhibitor | PABP FP inh
Cc1cc(C)cc(CSCC(=O)NN=C2CCCCCC2)c1 | -5 | 1 | -1 | 1 | -2
CC12CCC(=O)N1C(C(=O)Nc1cccc(F)c1)CS2 (stereo not drawn) | 11 | 10 | -16 | x | 4
COc1ccccc1-c1nc(SCC(=O)N2CCOCC2)n[nH]1 | 6 | 0 | 2 | x | 6
Cn1cc(CN2CCC(C(=O)NC(c3ccc(-c4ccccc4)cc3)c3cnccn3)CC2)c2ccccc21 (stereo not drawn) | -2 | x | x | x | x
CCCCC(=Nc1ccc(N)cc1)C1=C(O)C(C(=O)OC)C(C)(C)CC1=O (stereo not drawn) | 8 | 2 | 42* | 1 | 59*
O=C(CNC(=O)/C=C/c1ccco1)N=Nc1c(O)[nH]c2ccccc12 | 9 | 50* | 88* | x | 57*
C/C(=N/NC(=O)c1nnn(-c2nonc2N)c1CSc1ccc(C)cc1)c1ccncc1 | 4 | x | x | x | x
COCCCn1c(=NC(C)=O)c(C#N)cc2c(=O)n3cccc(C)c3nc21 | 3 | 2 | 107* | 1 | 55*
Cc1ccc(S(=O)(=O)N(C)c2ccc(C(=O)N(C)Cc3nc4ccccc4c(=O)[nH]3)cc2)cc1 | 2 | x | x | x | x
Cc1ccc(C(=O)C(C)OC(=O)CNS(=O)(=O)c2ccc(C)cc2)cc1 (stereo not drawn) | -14 | 1 | x | x | x
CCCc1cc(=O)n2[nH]c(-c3ccc(Cl)cc3)cc2n1 | 3 | 0 | -6 | x | 4
COc1ccc2nc(Cl)c(C3CC(c4ccco4)=NN3C(=O)CCC(=O)O)cc2c1 (stereo not drawn) | -2 | 0 | 92* | 0 | 4
O=C(N/N=C/c1cccn1-c1cccc(C(=O)O)c1)Nc1ccccc1 | -2 | 24 | u | 1 | +
NCc1cc2c3c(c1)CCCN3CCC2 | 36* | 17 | 93* | x | 115*
CC(C)CC(=O)Nc1ccc2ccccc2c1 | -6 | 5 | -4 | 3.2*! | -1
N#Cc1c(C(F)(F)F)cc(-c2ccccc2)nc1SCC(=O)Nc1sc2c(c1C#N)CCC2 | 0 | 0 | 72 | 1 | 56*
COc1ccccc1C(=O)NNC(=O)c1sccc1-n1cccc1 | -5 | 1 | 5 | 0 | -15
CN1/C(=C\C(=O)CSc2nnc(NCc3ccccc3)s2)C(C)(C)c2ccccc21 | -56 | 0 | 69* | -2 | +
CC(C)CN(C(=O)COC(=O)c1ccc2c(c1)NC(=O)CS2)C1CCS(=O)(=O)C1 (stereo not drawn) | 55* | 1 | 4 | 2 | -7
CCNC(=S)NNC(=O)c1csc2c1CCC(C)C2 (stereo not drawn) | -21 | 0 | -5 | 1 | 4
Cc1cccc(NC(=O)COc2ccc(/C=N\n3cnnc3)cc2)c1 | 15 | 43* | 2 | 0 | 1
COC(=O)c1ccccc1NC(=O)c1noc2c1CCC2 | 22 | 19 | 83* | x | 56*
CCNc1nc(Oc2ccc(F)cc2)cc(C(F)(F)F)n1 | 5 | 0 | -15 | 0 | 2
Oc1ccc(N=Cc2ccc(OCc3ccccc3)cc2)cc1 | 15 | 3 | 95* | 0 | 58*
CCN(CC(=O)Nc1ccccc1C(F)(F)F)C(=O)c1ccc(NC(=O)c2cccs2)cc1 | 0 | x | x | x | x
SMILES | MLLE-PAM2 inh | GRK2 inh | eIF4H FP inh | PERK inhibitor | PABP FP inh
Cc1cc(C(=O)O)ccc1-c1ccc(/C=C2\SC(=O)N(CC(=O)Nc3ccc4c(c3)OCO4)C2=O)o1 | -100 | 21 | u | x | u
Nc1ccccc1Sc1nc2ccccc2[nH]1 | 39* | 1 | 9 | 0 | 4
Cc1ccc(S(=O)(=O)N2CCN(C(=O)COC(=O)c3ccc(Cl)c(S(N)(=O)=O)c3)CC2)c(C)c1 | -127 | x | x | x | x
CCCc1c(C)[nH]c2ccc(C(=O)O)cc2c1=S | 17 | x | 56* | 2 | 55*
Cc1cc(NS(=O)(=O)c2ccc(NC(=O)c3cc4c(=O)n5ccccc5nc4s3)cc2)nc(C)n1 | -4 | x | 72 | 0 | +
O=C(O)c1ccc(SCc2ccccc2)nc1 | 5 | 0 | x | x | x
CCC(C)NS(=O)(=O)c1ccc(-c2csnn2)s1 (stereo not drawn) | 5 | 0 | 4 | 0 | 2
O=C(/C=C/c1cccs1)c1cc(Cl)ccc1O | 16 | 0 | -8 | 1 | 3
COc1cc(NC(=O)Cn2nc(-c3ccc(F)cc3)ccc2=O)ccc1-n1cnnn1 | 0 | 0 | 102* | 0 | 12
CCOC(=O)CCCNC(=O)CCNC(=O)c1ccc(OCC)cc1 | -2 | 0 | + | 0 | 116*
COc1ccc(C2CC(=O)C(C=NCCO)=C(O)C2)cc1 (stereo not drawn) | 13 | 2 | 38 | x | 13
O=C(C[n+]1cc(Br)cc2ccccc21)c1ccc(Br)cc1 | -33 | 40 | 81 | x | 23*
O=C(CCS(=O)(=O)c1ccc(Br)cc1)Nc1ccc(Cl)cc1F | 14 | 0 | -4 | 1 | -3
Cc1ccc2c(c1)c1c3n2CCN=C3CCC1 | -14 | 0 | 59* | 0 | 76*
CCCCc1c(O)nc(SCC(=O)Nc2cccc3ccccc23)n(-c2ccccc2OC)c1=O | 41* | 0 | -3 | x | 7
CCC(=O)Nc1ccc(Cl)c(NC(=S)NC(=O)COc2ccc(Cl)cc2)c1 | 15 | 0 | -3 | 0 | 6
O=C1C([N+](=O)[O-])=C(O)c2cccc3cccc1c23 | x | 0 | 85* | x | 57*
Cc1csc2nc(CNC(=O)CCC(=O)O)cn12 | -2 | 0 | 0 | 3.4* | 5
CCc1cccc(CC)c1NC(=O)COC(=O)c1cccc(-c2ccc(OC(C)=O)cc2)c1 | -2 | 100* | + | 0 | 71
O=C(COc1ccc(/C=N/NC(=O)c2ccccc2O)cc1)Nc1ccccc1 | 9 | 0 | 61 | -1 | +
Cc1cc(C(F)(F)F)n(-c2nc(C(=O)O)cs2)n1 | -9 | 0 | 1.5* | 0 | 73*
CCC(=O)N1CC2(CC(c3cccc(NC(=O)COc4ccc(Cl)cc4)c3)=NO2)C[C@@H]1C(N)=O (stereo partly drawn) | x | x | 2 | x | 0
CCOC(=O)CC(=O)CSc1nc(-c2ccc3c(c2)OCO3)cc(C(F)(F)F)c1C#N | 5 | 1 | u | 0 | 82*
CCN1C/C(=C/c2cccs2)c2nc3ccccc3c(C(=O)O)c2C1 | 46 | 0 | 62* | 0 | 72*
COc1ccc(CNC(=O)CN(Cc2ccc(C)cc2)C(=O)c2csnn2)cc1 | 44* | 4 | -1 | x | 2
SMILES | MLLE-PAM2 inh | GRK2 inh | eIF4H FP inh | PERK inhibitor | PABP FP inh
CC(C)C[C@@H](CN1CCC[C@@H]1CN1C(=S)NC[C@@H]1Cc1ccc(O)cc1)N1C[C@H](Cc2ccc(O)cc2)N(CC2CCCCCC2)C1=S | 7 | x | x | x | x
CCOC(=O)c1ccc(N2C(=O)[C@@H](c3ccccc3)[C@H]2c2ccccc2)cc1 | 1 | 0 | x | x | x
O=C(Oc1ccccc1)c1ccc2c(c1)C(=O)N(Cc1ccncc1)C2=O | 2 | 3 | -8 | 2 | -8
COCC(O)Cn1ccnc1[N+](=O)[O-] (stereo not drawn) | 6 | x | x | x | x
O=C1C(Cc2ccc3[nH]ccc3c2)NC(=S)N1c1ccccc1 (stereo not drawn) | -83 | 0 | -4 | 0 | -8
CN(C)C(=O)c1ccc(NC(=O)c2ccccc2Sc2ccccc2C#N)cc1 | 7 | 0 | -6 | 0 | -1
